This note sets out measurements from PubChem BioAssay AID463173 (ICCB-Longwood Screening Facility, Harvard Medical School, 2010).

In all, about 52,000 compounds went through this assay and about 1,700 (3.3%) were called active. No stated cut-off is given here; in the data, active means survival mostly below about 52% (no sharp cut-off); inactive means mostly above about 56%. The full list was thinned out, with actives kept by preference.

This test has as its system Wild type. The experiment in a line: S. aureus survival, RN4220 and DeltatarO strains – OD600, teichoic acid synthesis inhibitors, primary screen (AID 463173). The following applies: S. aureus RN4220 wild type/DeltatarO growth, OD600, 18 h, hits give low values, screened at 18.75 µg/mL (by protocol).
As for `CCc1nn(CC(=O)Nc2ccc(C)cc2C)c(=O)c2cc3sccc3n12`, the survival is 90% (inactive).

In the case of `CCOc1ccccc1C(=O)N1CCc2cc(OC)c(OC)cc2C1COc1ccc2c(C)cc(=O)oc2c1` (stereo not given), the survival is 76% (inactive). On to `COc1cc(C(=O)OCc2cc(=O)n3nc(C(C)C)sc3n2)cc(OC)c1OC`, for which the survival was 78% (inactive). The value for `CC1=C(c2ccc(C)c(C)c2)S(=O)(=O)N=C1N1CCC(C(=O)NCCc2ccc(Cl)cc2)CC1` was 132% (inactive); that for `COC(=O)c1scc(-c2ccc(C)cc2)c1S(=O)(=O)Nc1ccc(F)cc1F` was 72% (inactive); that for `COc1cc(CNC(=O)c2cnc3c(-c4cccc(C)c4)c(C)nn3c2C)cc(OC)c1OC` was 74% (inactive).

Regarding `CCn1c(SC)nnc1C1CCCN(C(=O)Cc2cccnc2)C1` (stereo not given), the survival was 89% (inactive).

For `COC(=O)c1c(-c2cccs2)csc1NC(=O)c1cc(OC)c(OC)c(OC)c1`, the survival is 76% (inactive). `O=C1N(Cc2ccccc2)c2ccccc2C1(O)c1c[nH]c2ccccc12` (stereo not given): the survival was 67% (inactive). Next, `CC(=O)N1c2ccccc2C(=O)C1N1CCN(c2cc(Cl)ccc2C)CC1` (stereo not given): 138% (inactive); `COc1ccc(OC)c(-c2cc(C(=O)Nc3ccc(C)c(C)c3)no2)c1`: -9% (active).

As to `COc1ccc(C)cc1NC(=O)Nc1cccc(OCc2cc(=O)n3ccc(C)cc3n2)c1`, the survival is 73% (inactive).

In the case of `CCCNC(=O)c1ccc2c(c1)ncn2-c1ccc(C)cc1C`, the survival was 59% (inactive). As to `Cc1ccc(OCC(=O)Nc2ccc(OCc3cc(=O)n4cccc(C)c4n3)cc2)cc1C`, the survival is -6% (active). With `O=C1c2[nH]nc(-c3ccccc3O)c2C(c2ccccc2F)N1Cc1ccncc1` (stereo not given), the survival was 93% (inactive).

With `CCCCN(CC)CCNC(=O)c1cc2c(-c3ccc(Cl)cc3)nn(C)c2s1`, the survival is 5% (active).

As to `Cc1ccc(OCC(=O)Nc2ccc3nc(SCC(=O)N4CCCC4)sc3c2)cc1`, the survival was 91% (inactive). The value for `Cc1ccc(-c2nc3sc(CCNS(=O)(=O)c4cc(F)ccc4F)c(C)n3n2)cc1` was -4% (active); that for `O=C(NCc1cccc(Cl)c1)c1cc2ccc3cccnc3c2[nH]1` was 82% (inactive). Next, `CCS(=O)(=O)NCCc1csc2nc(-c3ccc(C)cc3)nn12`: 59% (inactive); `Cc1ccc(Nc2c3c(nc4nncn24)CCC3)cc1C`: 76% (inactive); `CCC(O)c1cc2c(cc1NC(=O)c1cccc(Br)c1)OCCO2` (stereo not given): 71% (inactive). The value for `Fc1cccc(CSc2nc(NCCc3ccccc3)c3ccccc3n2)c1` was -3% (active); that for `Cc1ccccc1CNC(=O)C1CCN(c2nn3cc(-c4ccc(F)cc4)nc3s2)CC1` was 66% (inactive); that for `O=C(NCc1ccc(Cl)cc1)C(=O)NCC(c1ccco1)S(=O)(=O)c1cccs1` (stereo not given) was 76% (inactive).
